These results are taken from PubChem BioAssay AID834 (PCMD, 2007).

In all, about 85,000 compounds went through this assay and about 120 (0.14%) were called active.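 Rule for the calls: active = inhibition above 20%; inactive = inhibition below 20%.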 This excerpt belongs to a sample that is enriched for actives.

The experiment in a line: clotrimazole potentiators killing Candida biofilms, primary screen, with clotrimazole, Alamar Blue (AID 834).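 Note: preformed 24 hr biofilms exposed to compound for 48 hr; 0% = biofilm without compound and 100% = blank killed by clotrimazole plus chlorhexidine.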 The conditions noted are these: C. albicans biofilm + clotrimazole, at 6 µM, hits give high values.
As for `COc1ccc(S(=O)(=O)Nc2ccc3oc(C)c(C(C)=O)c3c2)cc1`, the inhibition (commonly the change of the read-out against control, counted positive when it falls) was -2.16% (inactive).
For `Cc1ccc(-n2ccc(=O)c(C(=O)O)n2)cc1` the value was 2.26% (inactive).
With `O=C(NCc1ccccn1)c1cc(-c2ccccc2Cl)on1` the figure was -4.95% (inactive).
On to `CS(=O)(=O)Nc1ccc(C(=O)N2CCCC2)cc1`, for which the inhibition is 6.23% (inactive).
With `CC(C)(C)C1CCc2c(sc3nc(SCC(N)=O)nc(N)c23)C1` (stereo unspecified) the figure was 9.53% (inactive); with `CCOC(=O)c1c(NC(C)=O)sc2c(O)c(Br)ccc12`, 7.32% (inactive).
With `O=C(Nc1cccc(NC(=O)c2ccco2)c1)c1cnccn1` the figure was 4.07% (inactive); with `COCC(=O)Nc1ccc(Br)cc1`, 5.17% (inactive); with `CCNc1nc(NC(C)C)nc(OCCOC(=O)c2ccccc2)n1`, 2.57% (inactive).
With `Oc1ccc(-c2onc3ccc(Cl)cc23)cc1` the figure was 3.22% (inactive); with `Cc1cc(SCC(=O)c2ccccc2)nc(SCC(=O)c2ccccc2)n1`, 9.02% (inactive); with `COC(=O)c1ccc(CSc2nnc(NC(C)C)s2)cc1`, 8.02% (inactive).
With `COC(=O)[C@@H](NC(=O)Nc1cc(Cl)ccc1C)C(C)C`, the inhibition was 10.7% (inactive).
With `COc1ccc(NC(=O)C2C3C=CC(C3)C2C(=O)NCc2ccccn2)c(OC)c1` (stereo unspecified) the figure was 3.96% (inactive); with `COC(=O)c1ccc(Sc2ccc(F)cc2)c(N)c1`, 2.2% (inactive).
As to `Cc1ccccc1-n1c(C)cc(/C=C2\NC(=O)NC2=O)c1C`, the inhibition is 2.93% (inactive).
With `O=C(NCC1CCCO1)c1ccc2ccccc2n1` (stereo unspecified) the figure was 2.84% (inactive).
With `CC(=O)Oc1ccc(NC(=O)CCC2CCCCC2)c(C(=O)O)c1`, the inhibition is 4.27% (inactive).
With `O=C(CN1CCOCC1)Nc1ccccc1`, the inhibition is 2.89% (inactive).
Turning to `CCn1c(Cc2cccs2)nnc1SCC(=O)c1ccc(C)cc1`, the inhibition is 5.86% (inactive).
For `O=C(NCCCn1ccnc1)Nc1ccc(Cl)cc1Cl` the value was 8.78% (inactive).
For `Cc1ccc(S(=O)(=O)N(c2cccc(C)c2)C2CCS(=O)(=O)C2)cc1` (stereo unspecified) the value was 11.2% (inactive).
With `Cn1c(-c2sc3cc(C(F)(F)F)cnc3c2-c2ccccc2)n[nH]c1=S` the figure was 1.53% (inactive).
With `O=C(c1cccc(F)c1)N1CCC(O)(c2cccnc2)CC1`, the inhibition was 8.81% (inactive).
Turning to `CC(C)CC(=O)Nc1cc(C(F)(F)F)ccc1N1CCOCC1`, the inhibition was 1.97% (inactive).
In the case of `COc1c(F)c(F)c(C(=O)O)c(Nc2ccccc2C)c1F`, the inhibition is 0.13% (inactive).
With `Cc1nn(Cc2ccccc2)c2c1C(c1ccccc1)C(C#N)=C(N)O2` (stereo unspecified) the figure was 4.23% (inactive); with `Cc1cccc(NC(=O)C2CC(=O)OC23CCCC3)c1` (stereo unspecified), -0.65% (inactive); with `CC(=O)NC1=NN(C(C)=O)C(C)(c2ccc(Cl)s2)S1` (stereo unspecified), 6.61% (inactive).
For `S=c1[nH]nc(-c2ccc(Cl)cc2)n1CC1CCCO1` (stereo unspecified) the value was 7.93% (inactive); for `Cc1ccc(-c2cc(C(=O)NCC3CCCO3)c3ccccc3n2)o1` (stereo unspecified), 5.01% (inactive); for `CC(C)OC(=O)CN1C(=O)C(=O)c2ccccc21`, -1.96% (inactive).
As to `Cc1ccc(OC(=O)c2ccccc2C(=O)OCC(F)(F)C(F)F)cc1`, the inhibition is -0.38% (inactive).
For `CCN(c1ccccc1)S(=O)(=O)c1ccc(C(=O)Nc2nccs2)cc1` the value was 2.15% (inactive).
For `COC(=O)c1ccccc1Oc1c(F)c(F)nc(N2CCOCC2)c1F` the value was 8.84% (inactive); for `O=C(Nc1ccccc1-c1nnn(CC(=O)N2CCCc3ccccc32)n1)c1cccc(Cl)c1`, -4.65% (inactive); for `O=C1N=C(N2CCCC2)S/C1=C\c1cccc(Br)c1`, 2.13% (inactive).
For `CCOC(=O)c1c(NC(=O)CSc2nnc(CNc3ccc(C)cc3C)o2)sc(C)c1C` the value was 0.89% (inactive); for `OC(c1ccccc1)c1nccn1Cc1ccccc1` (stereo unspecified), 6.12% (inactive); for `CCOC(=O)c1sc(NC(=O)CSc2nc(C)cc(C(F)(F)F)n2)c(C#N)c1C`, 4.2% (inactive).
As for `Cn1c(Cc2cccc3ccccc23)nnc1SCC(=O)N1CCN(c2cccc(Cl)c2)CC1`, the inhibition was 2.35% (inactive).
For `CC(C)N1C(=S)SC(C)(C)C1n1oc(=O)n(-c2ccc(Cl)c(Cl)c2)c1=O` (stereo unspecified) the value was 8.09% (inactive).
With `CCOc1cccc(NC(=O)Cn2nc(-c3ccc4c(c3)OCCO4)ccc2=O)c1` the figure was -3.83% (inactive).
For `Cc1cccc(N2CCN(C(c3ccc(N(C)C)cc3)c3nnnn3C(C)(C)C)CC2)c1C` (stereo unspecified) the value was 4.97% (inactive); for `Cc1ccc(CCN2CC(C(=O)O)CC2=O)cc1` (stereo unspecified), 2.77% (inactive).
In the case of `O=C1C(Cl)=C(N2CCOCC2)C(=O)N1c1ccccc1`, the inhibition is 3.34% (inactive).
